Bioassay records as filed in PubChem.
This excerpt belongs to a sample that is enriched for hits.
Pf apPOL inh: Pf-apPOL DNA polymerase inhibition; AID 1794808; 210,000 compounds, 0.25% hits; Recombinant Pf-apPOL, molecular beacon fluorescence, 1.5 h; inhibition, % at 10 µM
mHTT-CaM PPI inh: disrupts binding of mutant huntingtin to calmodulin. AlphaScreen His-mHTT/GST-CaM binding, luminescence. inhibition, % at 15 µM. 190,000 compounds, 3.6% hits
A number is an active result; – = inactive; · = not tested or not shown; ! = repeats disagree. No stated cut-off is given here; in the data, active means inhibition above about 50%; inactive means the rest.

SMILES	Pf apPOL inh	mHTT-CaM PPI inh
C=CCc1ccc(OCC(O)CN2CCN(c3ccc(OC)cc3)CC2)c(OC)c1 (stereo not drawn)	–	51
Cc1[nH]nc2c1C(c1ccccc1)C(C#N)=C(N)O2 (stereo not drawn)	–	·
Cc1ccc(C2=NN(C(=O)CN3CCOCC3)C(c3ccccc3Cl)C2)cc1C (stereo not drawn)	–	–
Cc1cc(C)c2ccc(NN)nc2c1O	–	85
CCC(=O)Nc1c(-c2ccc(F)c(F)c2)n[nH]c1CC	–	–
O=C(Cn1c(=O)oc2ccccc21)NCc1cccnc1	–	–
Cc1ccc(CNC(=O)c2c[nH]n3c(=O)c(Cc4ccc(Cl)cc4)c(C)nc23)cc1	–	96
COc1cccc(C2=NC3(CCNCC3)NC(c3cc(Br)ccc3O)C2)c1 (stereo not drawn)	–	–
COCCNC1=NCCNC12CCN(S(=O)(=O)c1ccc(NC(C)=O)cc1)CC2	–	–
CC(=O)c1c(C(C)=O)c(C)n(-c2ccc(N)cc2)c1C	–	–
CN(Cc1ccccc1)S(=O)(=O)c1cc(C(=O)Nc2ccc(F)c(F)c2)ccc1F	–	–
c1ccc(N/N=C2/C/C(=N\Nc3ccccc3)c3ccccc32)cc1	·	91
CCC(=O)N1c2ccccc2N(S(=O)(=O)c2ccc(C)cc2)C1c1ccc(N(C)C)cc1 (stereo not drawn)	–	53.0
Cn1c(N2CCC(C(=O)N3CCC(Cc4ccccc4)CC3)CC2)cc(=O)n(C)c1=O	–	74.8
COc1ccc(O)c(C(=O)C=Cc2ccc3c(c2)OCCCO3)c1	–	80
CC(=O)NC(c1ccccc1C)c1ccc2cccnc2c1O (stereo not drawn)	–	100
Cc1cc2nc(CN3CCN(c4cccc(Cl)c4)CC3)c(=O)[nH]c2cc1C	–	–
N#Cc1c(-c2cccs2)cc(-c2ccco2)[nH]c1=O	72	·
O=C1CCN(CCc2ccccc2)CCN1[C@H](CSc1ccc(Br)cc1)c1ccccc1	–	–
C=C1CCN([C@@H](CC(C)C)C(=O)NCc2ccc(Cl)cc2)S(=O)(=O)c2ccccc21	–	70.4
Brc1ccc2[nH]c3c(c2c1)CCCC3NCc1ccccc1 (stereo not drawn)	–	100
CC1=CC(=NS(=O)(=O)c2ccc(Br)cc2)C=C(C)C1=O	–	52.0
O=C(NNC(=O)c1snnc1-c1ccccc1)c1ccco1	–	·
O=C(Nc1ccc(F)cc1)C(Cc1ccccc1)N1C(=O)C2C3CCC(C3)C2C1=O (stereo not drawn)	–	–
CC(=O)Nc1ccc(C2(C(=O)NCc3ccccc3F)CCCCC2)cc1	–	–
SMILES	Pf apPOL inh	mHTT-CaM PPI inh
N#Cc1cc2c(nc1SCC(=O)Nc1nccs1)CCCC2	–	–
Cn1c2c(c(=O)[nH]c1=O)C(c1ccc(O)cc1)C1=C(N2)c2ccccc2C1=O (stereo not drawn)	–	–
CC1=C(C(=O)Nc2ccc(F)c(F)c2)C(c2ccccc2F)NC(=O)N1 (stereo not drawn)	–	–
CCOc1ccccc1C(=O)N1CCC(CCOC)CC1	67	–
O=[N+]([O-])c1ccc(O)c(C=Nc2ccc(Nc3ccccc3)cc2)c1	–	–
CC(C)C(=O)NC(c1ccco1)c1ccc2cccnc2c1O (stereo not drawn)	–	99.7
COc1cccc(C2=NOC(C(=O)NCCCN3CCOCC3)C2)c1 (stereo not drawn)	–	–
O=C(Nc1ccccc1[N+](=O)[O-])c1ccc(Cl)c(S(=O)(=O)Nc2ccc(Cl)cc2)c1	–	86
Cc1cccnc1NC(=O)C1COc2ccccc2O1 (stereo not drawn)	–	–
Cc1nc(C)c2c(n1)N(CC1CCCO1)C(=O)CC2 (stereo not drawn)	–	–
COC(=O)Oc1c(Br)cc2oc(=O)sc2c1[N+](=O)[O-]	–	86
Cc1ccc(-n2nc(C)c3sc(N4CCCC(C(=O)NCc5ccc(C)o5)C4)nc32)cc1 (stereo not drawn)	–	–
COc1ccccc1N1CCN(C(=O)C2C3C=CC(C3)C2C(=O)O)CC1 (stereo not drawn)	–	–
O=C(CN1CCc2ccccc2C1C(=O)N1CCCCC1)Nc1ccc(Cl)cc1F (stereo not drawn)	–	–
Cn1c(C(=O)NC2CC2)cc2c1CCN(Cc1cccc(F)c1)C2	–	–
O=C(/C=C/c1cccc([N+](=O)[O-])c1)Nc1cc2cc(Br)ccc2oc1=O	–	–
COc1ccc(S(=O)(=O)N2CCN(C)C(c3ccccc3)C2)cc1 (stereo not drawn)	–	–
O=C1NC(=O)C(=Cc2cn(CCOc3ccccc3)c3ccccc23)C(=O)N1	–	–
CN(C)c1ccc(C=Cc2ccc3ccccc3[n+]2C)cc1	–	·
COc1ccc(C(=O)C=Cc2ccc3c(c2)OCCO3)c(OCc2ccccc2)c1	–	–
Fc1ccc(Cn2cnc3ccccc32)cc1	–	–
Cc1cccc(CNC(=O)c2nn(C)c3c2CN(C(=O)C2CC2)CC3)c1	–	–
O=C(Nc1nnc(C2CC(=O)N(c3ccccc3)C2)o1)c1cccs1 (stereo not drawn)	–	56
CNC(=O)/C(=C\c1ccc([N+](=O)[O-])cc1)NC(=O)c1ccco1	–	–
CCC(=O)Nc1cccc(-c2noc(C3CCCN(C(=O)c4cc5ccccc5[nH]4)C3)n2)c1 (stereo not drawn)	–	59
SMILES	Pf apPOL inh	mHTT-CaM PPI inh
O=c1c(N=Cc2cccc([N+](=O)[O-])c2)cc2[nH]c3ccccc3c2n1-c1ccccc1	–	97.0
Cc1ccccc1-n1nc2c(c1NC(=O)c1ccccc1[N+](=O)[O-])CSC2	–	–
Nc1ccc2c(c1)C1C=CCC1C(c1ccc([N+](=O)[O-])cc1)N2 (stereo not drawn)	–	97.7
Cc1cccc(N2CCN(C(=O)C3CCCN(c4cc(=O)n(C)c(=O)n4C)C3)CC2)c1C (stereo not drawn)	–	51
Clc1ccc(N2Cc3ccccc3C2)cc1Cl	–	87
CC(C)c1ccc(NC(=O)CCNS(=O)(=O)c2ccc(Br)s2)cc1	–	–
Cc1ccc(NC(=O)C2CC(=O)N(C3CC4CCC3C4)C2)cc1 (stereo not drawn)	–	–
CCSC1=N/C(=C\c2c(OC)cc(OC)cc2OC)C(=O)S1	–	–
O=C(Nc1ccc2c(c1)CCC2)N1CC2CC1CC2NS(=O)(=O)c1ccccc1 (stereo not drawn)	–	–
CN(C)c1cccc(C(=O)N2CCC(CCOc3ccccc3)CC2)c1	–	86.2
COc1ccc(C(NC(=O)c2cccc(OC)c2)c2cc(Cl)c3cccnc3c2O)cc1 (stereo not drawn)	–	–
Cc1ccc(C(C)(C)CC(C)NC2CC2)o1 (stereo not drawn)	–	–
CCC(=O)Nc1ccc(SCc2cc(C)ccc2C)nn1	–	–
O=C1C(Nc2ccc(Br)cc2)=C(N2CCCCC2)C(=O)c2ccccc21	–	95.4
CC1=CC(=O)C(C(C)C)=C/C1=N\OC(=O)c1cccc(Br)c1	–	–
Cc1ccc(C)c(N=C2C(=O)Nc3ccc(Br)cc32)c1	–	–
N#CC1=C(N)N(c2ncn[nH]2)C2=C(C(=O)CC(c3ccccc3)C2)C1c1cccnc1 (stereo not drawn)	–	–
COC(=O)C1CN(Cc2ccccc2)CCS(=O)(=O)N1Cc1ccccc1 (stereo not drawn)	–	–
O=C(Nc1ccc2c(N3CCOCC3)ncnc2c1)c1ccccc1Cl	–	–
CCSC1=C(C#N)C(Cc2ccccc2)C2=C(CCCC2=O)N1 (stereo not drawn)	–	–
O=C(Nc1ccccc1C(=O)NCc1cccnc1)c1ccc(Cl)cc1	–	–
CC1=CC(C)(C)Nc2cc(CN(C)C)c(O)cc21	–	97.7
O=C(CCCS(=O)(=O)c1ccccc1)Nc1nnc(-c2ccsc2)o1	–	–
C=C1CCN([C@@H](CC(C)C)C(=O)NCc2ccc(OC)cc2)S(=O)(=O)c2ccccc21	–	–
Clc1cccc(CN2CCc3nc(N4CCN(c5ccccn5)CC4)ncc3C2)c1	–	–
